Molecules are shown by their SMILES. Inconclusive results are not listed. Entries that show only a call come without a potency. A number with no mark means an inactive call. Activity calls are given as the source filed them. The call rests on the fitted dose curve; in most records, active means well fitted curve in the direction sought with a large enough effect; inconclusive means small, poorly fitted or top-dose-only effect, or another doubt; inactive means no such curve, though single readings can be large; an effect the other way counts as inactive or inconclusive.

The target of test [1] is Aldehyde dehydrogenase, mitochondrial (Homo sapiens) (UniProt P05091). Put plainly: qHTS for Inhibitors of the Aldehyde Dehydrogenase Family (ALDH2) Primary screen (AID 2061308). Further: nearly all actives have a fitted effect of over 55% in size. For orientation: qHTS replaces the single test concentration by a dilution series.
Test [2] has as its target Retinaldehyde dehydrogenase 3 (Homo sapiens) (UniProt P47895). The experiment in a line: qHTS for Inhibitors of the Aldehyde Dehydrogenase Family (ALDH1A3) Primary screen (AID 2061315).

`Cc1cccc(-n2cnc3cc(C(=O)N4CCCC(C(F)(F)F)C4)ccc32)c1` (configuration not stated): the Potency result in test [1] and in test [2] was “inactive” throughout.
As to `Cc1ccc(S(=O)(=O)Nc2cnccc2C(=O)Nc2ccncc2)cc1`, the Potency entry in test [1] and in test [2] was “inactive” each time.
On to `CC(C)(C)n1cnc2cc(C(=O)N3CCCCC3)ccc21`, for which the Potency result in test [1] and in test [2] was “inactive” each time.
For the molecule `C=CCNc1oc(-c2ccc(F)cc2)nc1C#N`, the Potency result in test [1] and in test [2] was “inactive” in each case.
On to `Cc1nc(-c2ccc([S+](=O)([O-])N3CCN([S+](=O)([O-])c4c(F)cccc4F)CC3)s2)cs1`, for which the Potency result in test [1] and in test [2] was “inactive” each time.
For `NC(=O)C1CCN(c2nc(-c3ccccc3C(F)(F)F)cs2)CC1`, the Potency entry in test [1] and in test [2] was “inactive” in each case.
As to `CNC(=O)c1ccc(-c2cnc3cnc(C(=O)N(C)c4ccc(Cl)cc4)cn23)cc1`, the Potency result in test [1] and in test [2] was “inactive” throughout.
For `Cc1ccc(S(=O)(=O)Nc2cnccc2C(=O)Nc2nc(-c3ccccc3)cs2)cc1`, the Potency entry in test [1] and in test [2] was “inactive” in each case.
As to `Cc1ccc(OCCn2c(CCNC(=O)Cc3cccc(F)c3)nc3ccccc32)cc1`, the Potency result in test [1] and in test [2] was “inactive” in each case.
`O=C(NCc1ccc(F)cc1)n1c(-c2ccccc2)c(P(=S)(c2ccccc2)c2ccccc2)c2ccccc21`: the Potency entry in test [1] and in test [2] was “inactive” in each case.
For `O=S(=O)(c1cccc(Cl)c1)N1CCN(S(=O)(=O)c2ccc3c(c2)OCCO3)CC1`, the Potency entry in test [1] and in test [2] was “inactive” throughout.
In the case of `COc1ccc(C2Nc3ccccc3C(=O)N2Cc2ccco2)cc1COc1c(C)cccc1C` (configuration not stated), the Potency entry in test [1] and in test [2] was “inactive” in each case.
Take `Cc1ccc(S(=O)(=O)Nc2cnccc2C(=O)Nc2ccc(C#N)cc2)cc1`: the Potency entry in test [1] and in test [2] was “inactive” each time.
As for `CC(C)(C)OC(=O)Cc1nnc(C(C(=O)OCc2ccccc2)c2ccccc2)s1` (configuration not stated), the Potency result in test [1] and in test [2] was “inactive” throughout.
For `O=C(Cn1nc(C2CC2)ccc1=O)NCCc1ccccc1`, the Potency entry in test [1] and in test [2] was “inactive” throughout.
With `Cc1ccc(-c2ccc(=O)n(CC(=O)NCCc3ccc(O)cc3)n2)cc1`, the Potency entry in test [1] and in test [2] was “inactive” in each case.
Take `CC(C)CCn1c(CN2CCN(C(=O)C(C)C)CC2)nc2c1c(=O)n(C)c(=O)n2C`: the Potency result in test [1] and in test [2] was “inactive” each time.
As to `CCCn1c(-c2ccc(F)cc2)nc2c(NCC3CCN(C)CC3)nc(C)nc21`, the Potency result in test [1] and in test [2] was “inactive” throughout.
Take `Cc1cc(C)cc(Cn2ncc3c4sc(C)cc4n(C)c3c2=O)c1`: the Potency result in test [1] and in test [2] was “inactive” each time.
Consider `C=C(C)C(=O)O[C@H]1C[C@@](C)(O)C(=O)CC(O)/C(C)=C\[C@H]2OC(=O)C(=C)[C@H]12` (some centres not stated), for which the Potency result in test [1] and in test [2] was “inactive” each time.
On to `NC(=O)C1CCN(c2nccc(Cl)n2)CC1`, for which the Potency entry in test [1] and in test [2] was “inactive” throughout.
As to `O=C1CCc2cc(S(=O)(=O)Nc3ccc(F)c(Cl)c3)c(F)cc2N1`, the Potency entry in test [1] and in test [2] was “inactive” throughout.
On to `Clc1cccc(-c2ccc3ncnc(NCc4ccc5c(c4)OCO5)c3c2)c1`, for which the Potency entry in test [1] and in test [2] was “inactive” in each case.
Consider `Cc1ccc(-c2cc(C(=O)NC3CCCCC3)c3ccccc3n2)cc1C`, for which the Potency result in test [1] and in test [2] was “inactive” each time.
Turning to `COc1cc(-c2ccc3ncnc(NCCc4cnc[nH]4)c3c2)cc(OC)c1OC`, the Potency entry in test [1] and in test [2] was “inactive” in each case.
As for `c1nc(N2CCOCC2)c2cc(-c3ccc4c(c3)OCO4)ccc2n1`, the Potency entry in test [1] and in test [2] was “inactive” in each case.
Regarding `CCOC(=O)c1ccoc1-c1ccc2ncnc(NCc3ccc(C)o3)c2c1`, the Potency result in test [1] and in test [2] was “inactive” in each case.
Regarding `O=C(Nc1ccc(-c2ccccc2)nc1)c1cccs1`, the Potency result in test [1] and in test [2] was “inactive” in each case.
In the case of `C/C=C1\[C@H](O[C@@H]2O[C@H](CO)[C@@H](O)[C@H](O)[C@H]2O)OC=C2C(=O)OCCc3ccc(O)c(c3)Oc3ccc(cc3)CCOC(=O)C[C@H]21`, the Potency entry in test [1] and in test [2] was “inactive” each time.
For `COc1cccc(C2=Nn3c(nnc3-c3cc(OC)ccc3OC)SC2)c1`, the Potency result in test [1] and in test [2] was “inactive” throughout.
Consider `CN(Cc1cccs1)c1ncnc2ccc(-c3ccc4c(c3)OCO4)cc12`, for which the Potency result in test [1] and in test [2] was “inactive” each time.
Take `COc1ccc(-c2ccc(=O)n(CC(=O)NCCc3ccccc3)n2)cc1OC`: the Potency entry in test [1] and in test [2] was “inactive” throughout.
Take `O=C(Nc1ccc(F)nc1)Nc1nnc(-c2ccncc2)s1`: the Potency result in test [1] and in test [2] was “inactive” each time.
With `O=[S+]([O-])(Nc1ccccc1)c1ccc(NCc2cccc(C(F)(F)F)c2F)cc1`, the Potency entry in test [1] and in test [2] was “inactive” each time.
As for `c1ccc(CNc2nc(-c3cccs3)nc3ccccc23)cc1`, the Potency result in test [1] and in test [2] was “inactive” throughout.
In the case of `CC1=CC(=O)C2C(C)(C)CCC[C@]2(C)[C@H]1CC[C@H](C)CC(=O)O` (some centres not stated), the Potency result in test [1] and in test [2] was “inactive” in each case.
Take `CCCn1c(C)nc2c(NC3CCN(Cc4ccccc4)C3)nc(C)nc21` (configuration not stated): the Potency result in test [1] and in test [2] was “inactive” each time.
`Cc1cnc(-c2ccccc2C(C)C)nc1NCc1ccc(C#N)cc1`: the Potency entry in test [1] and in test [2] was “inactive” each time.
For the molecule `CCOc1cc(F)c(CCNC(=O)c2cc3sccc3n2Cc2ccccc2)cc1OCC`, the Potency result in test [1] and in test [2] was “inactive” in each case.
For the molecule `O=S(=O)(NCc1cccc2ccccc12)c1cc(Cl)c(Oc2cccc(N3CCNCC3)c2)s1`, the Potency entry in test [1] and in test [2] was “inactive” each time.
Regarding `Nc1ccc2c(c1)C(=O)NS2(=O)=O`, the Potency result in test [1] and in test [2] was “inactive” each time.

These data come from PubChem BioAssay (NCATS).
